Experimental data published in PubChem BioAssay AID1851 (National Center for Advancing Translational Sciences (NCATS), 2009).
Where “and” joins values, the source holds several entries; their conditions need not be identical. Equal values may be shown once. The whole screen tested about 16,000 compounds, of which about 5,700 (36%) were called active. Roughly 24% stayed inconclusive and do not appear here. Calls follow the shape of the dose curve; as a rule, active = well fitted curve in the direction sought with a large enough effect; inconclusive = small, poorly fitted or top-dose-only effect, or effect the other way; inactive = no such curve, though single readings can be large or run the other way. Some of the results follow.

molecular target: Cytochrome P450 1A2 (Homo sapiens) (UniProt P05177); test: Cytochrome panel assay with activity outcomes; conditions: recombinant CYP, pro-luciferin dealkylation, luminescence, p450-cyp1a2; series mostly up to 57.1 µM; activity, negative = inhibition: at the top concentration
Sequence (P05177 whole entry, looked up): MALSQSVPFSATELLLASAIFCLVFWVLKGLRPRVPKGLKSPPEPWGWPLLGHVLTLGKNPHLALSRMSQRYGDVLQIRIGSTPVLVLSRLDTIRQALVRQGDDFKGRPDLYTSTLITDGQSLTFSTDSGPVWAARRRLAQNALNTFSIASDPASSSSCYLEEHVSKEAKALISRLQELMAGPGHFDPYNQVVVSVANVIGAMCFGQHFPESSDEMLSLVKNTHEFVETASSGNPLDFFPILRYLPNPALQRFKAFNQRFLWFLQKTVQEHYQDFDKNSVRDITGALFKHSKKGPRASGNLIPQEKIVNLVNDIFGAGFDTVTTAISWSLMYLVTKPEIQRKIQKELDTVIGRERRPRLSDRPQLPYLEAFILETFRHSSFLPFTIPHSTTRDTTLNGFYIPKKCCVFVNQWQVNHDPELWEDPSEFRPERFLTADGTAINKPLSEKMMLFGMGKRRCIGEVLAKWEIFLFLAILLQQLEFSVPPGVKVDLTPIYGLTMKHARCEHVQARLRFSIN
% is scaled to controls: 0 for no effect and ±100 for the full control effect.

AC50, active:
O=c1cnc2cnc(N3CCOCC3)nc2n1C[C@H]1CCCO1 10 µM, CCOc1[nH]n(-c2ccc(Cl)cc2)c(=O)c1C=Nc1ccc(Cl)cc1 2.82 µM, CCN(CC)CCC[C@H](C)Nc1c2ccc(Cl)cc2nc2ccc(OC)cc12 2 µM and 1 µM, CC(=O)Nc1ccc2c(c1)OCCO2 10 µM, Cc1cccc(NC(=S)NNC(=O)c2csc3c2CCCC3)c1 8.91 µM, Cc1noc(C)c1-c1nc(Nc2ccncc2)c2ccccc2n1 0.1 µM, CSC1(SC2=NCCN2)SC2(NCCN2)S1 0.398 µM, Cc1ccccc1-c1nc(N2CCNCC2)c2ccccc2n1 5.01 µM, c1ccc2c(c1)-c1nc3ccccc3cc1[C@H]2N1CCOCC1 1.26 µM, Brc1ccc(C2=Nn3c(nnc3-c3cccnc3)SC2)s1 5.01 µM, CCOC(=O)c1sc(NC(=O)CCCCCN2C(=O)c3cccc4cccc(c34)C2=O)nc1C 25.1 µM, CNc1ncc(C(=O)c2ccccc2)s1 4.47 µM, c1cc(CSSCc2ccncc2)ccn1 2 µM, O=c1c(-c2cccs2)nc2cnc(N3CCOCC3)nc2n1-c1ccccc1 5.01 µM, O=C(NNc1nc2ccccc2s1)C1CC1 20 µM, COc1ncc2nc(CCc3ccccc3)c(=O)n(CCC#N)c2n1 15.8 µM, NCCn1c(=O)c(CCc2ccccc2)nc2cncnc21 12.6 µM, Fc1ccc2nc3[nH]c4ccccc4c3nc2c1 1 µM, COCCn1c(=O)c(-c2ccccc2)nc2cnc(Oc3ccc(OC)cc3)nc21 1.26 µM, O=C(N/N=C/c1ccco1)c1ccccn1 6.31 µM, Cc1nc2cnc(Oc3ccccc3)nc2n(C)c1=O 12.6 µM, COc1ccc(CCN(C(=O)C(F)(F)F)C(C(=O)NC2CCCC2)c2cccs2)cc1 (configuration not stated) 12.6 µM, Cc1ccc(NCC(=O)N/N=C\c2ccc([N+](=O)[O-])o2)cc1 1.41 µM, C/C(=N\NC(=O)CSCc1ccc(Cl)cc1)c1ccc2c(c1)OCCO2 7.94 µM

AC50, inactive:
CC(C)(C)c1cccc(Oc2nn[nH]n2)c1

activity, negative = inhibition, inactive:
O=C1C(=O)N(c2cccc(Cl)c2)C(c2ccccc2[N+](=O)[O-])/C1=C(\O)c1ccccc1 (configuration not stated) -19.7%, CCCc1nnc(SCC(=O)N2CCCCC2C)n1CCCOC (configuration not stated) 4.74%, O=C1NC(=O)[C@@](Cc2ccccc2)(c2cccnc2)N1 -17.1% [at 2.29 µM], CN1CC[C@@]2(CCCN(C(=O)c3cccn3C)C2)C1 10.5%, CO[C@H]1COC(=O)[C@@H](CCSC)NC(=O)C/C=C\[C@@H](C)[C@H](OC)COC(=O)[C@@H](OCc2ccccc2)/C=C\[C@@H]1C -4.15% [at 11.4 µM], CCC(C)(NC(=O)c1ccccn1)C(=O)NC1CCCCC1 (configuration not stated) -23.3%, CCOc1ccc(N(CCC#N)S(=O)(=O)c2ccc(OC)cc2)cc1 2.01%, COc1ccccc1N1CCN(CCCCNS(=O)(=O)c2cccc3c(N(C)C)cccc23)CC1 -17.6%, COc1ccc(/C=C/C(=O)Oc2cccc(/C=N/NC(=O)COc3c(C)cccc3C)c2)cc1 -9.66%, O=C1[C@H]2[C@H]3[C@H](O)[C@H](O)C/C(=N/OCc4ccccc4)[C@@H]3CC[C@@H]2C(=O)N1C[C@@H]1CCCO1 1.8% [at 11.4 µM], CC(=O)OC[C@@H]1O[C@H](C/C=N\O[C@@H](C)CN2CCCCc3nc(C)c(C)cc32)C=C[C@@H]1OC(C)=O -2.17% [at 11.4 µM], CCOc1ccccc1Oc1c(C)oc2cc(OC(=O)c3ccco3)ccc2c1=O -30%, COC(=O)C/C=C\[C@@H](C)[C@@H](/C=N\OC[C@@H](O)[C@H]1O[C@H]2OC(C)(C)O[C@H]2[C@@H]1O)NS(=O)(=O)c1ccc(C)cc1 0.282% [at 11.4 µM], CCOC(=O)Cn1c(CN(Cc2ccccc2)Cc2ccccc2)nc2c1c(=O)[nH]c(=O)n2C -22.4%, CCCC(=O)Nc1ccc(C(=O)NNC(=S)NC(=O)c2cccs2)cc1 3.27%, CC(=O)NCCn1c(SCC(=O)NCc2ccco2)nc2ccccc2c1=O -20.4%, COCC(=O)N1CCC[C@@]2(CCN(C(=O)Nc3ccc(OC)cc3)C2)C1 -18.5%, O=C(Nc1cccc(F)c1)N1CC2(CCN(C(=O)c3cnccn3)CC2)C1 -8.35%, Cc1ccc(S(=O)(=O)N[C@H]2COC(=O)[C@H](C)COC(=O)[C@H](C)NC(=O)C/C=C\[C@H]2C)cc1 4.67% [at 11.4 µM], CC(C)C[C@H]1C(=O)N2CCC[C@@H]2[C@]2(O)O[C@](NC(=O)[C@H]3C=C4c5cccc6[nH]c(Br)c(c56)C[C@H]4N(C)C3)(C(C)C)C(=O)N12 -20.7% [at 25.6 µM], Cc1ccc(NC2=NC(c3ccccc3)n3c(nc(C)cc3=O)N2)c(C)c1 (configuration not stated) -4.75%, c1ccc(C2OCC3(CO2)COC(c2ccccc2)OC3)cc1 (configuration not stated) -11.4%
